Measured values: the supplement of paper PMC10849652
About 7,900 targets were measured; listed, in parts, are those with a hit and a random draw of the rest. About 0.6% of all pairs of compound and target were hits. A number with no mark means an inactive call.

How the values were obtained:
Experiment in all cases: log2 fold change, soluble protein after heating vs DMSO (PISA); higher = thermal stabilisation; K562 cells, 10 uM, 30 min; active = over 0.2 and 3.5 SD of the protein, either way, in both replicates (recomputed)
[1] = compound: CC[C@@H]1C(=O)N(C)c2cnc(Nc3ccc(C(=O)NC4CCN(C)CC4)cc3OC)nc2N1C1CCCC1
Procedure, shortened: (§1)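 Soluble protein was defined as the supernatant after 21,000xg for 90 min. It came from K562 cells at 2×10^6 cells/mL given 10 μM compound for 30 min, heated in aliquots for 3 min across 48°C-58°C, pooled, and extracted in PBS with 0.5% NP-40 at 4°C, and was quantified by TMTpro 16plex LC-MS/MS with equalised channel sums. Thermal stability against control samples, from duplicates, is reported as log2 fold change.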

volasertib = compound: CC[C@@H]1C(=O)N(C)c2cnc(Nc3ccc(C(=O)N[C@H]4CC[C@H](N5CCN(CC6CC6)CC5)CC4)cc3OC)nc2N1C(C)C [volasertib]
Procedure, shortened: as §1

[2] = compound: CC[C@H](C)N1C=C(C2=C(C=C(C=C21)C3=CN=C(C=C3)N4CCNCC4)C(=O)NCC5=C(C=C(NC5=O)C)C)C
Procedure, shortened: as §1

epoxomicin = compound: CC[C@H](C)[C@@H](C(=O)N[C@@H]([C@@H](C)O)C(=O)N[C@@H](CC(C)C)C(=O)[C@]1(CO1)C)NC(=O)[C@H]([C@@H](C)CC)N(C)C(=O)C [epoxomicin]
Procedure, shortened: as §1

[3] = compound: CCn1c(C(=O)N(C2CC2)C2CC2)cc2c3c(ncn3C)c(Nc3cc(C)n(C)n3)nc21
Procedure, shortened: as §1

[4] = compound: CCn1cc(-c2ccnc3[nH]c(-c4cccc(CN(C)C)c4)cc23)c(-c2ccc(NC(=O)N(C)C)cc2)n1
Procedure, shortened: as §1

[5] = compound: CN(C)CC(=O)Nc1ccc2[nH]c(=O)c3ccccc3c2c1
Procedure, shortened: as §1

rosiglitazone = compound: CN(CCOC1=CC=C(C=C1)C[C@H]2C(=O)NC(=O)S2)C3=CC=CC=N3 (racemic) [rosiglitazone]
Procedure, shortened: as §1

[6] = compound: CN1C2=C(C3=C1C(=O)N(N=C3)CC4=CC(=CC=C4)N)SC(=C2)S(=O)C
Procedure, shortened: as §1

[7] = compound: CN1CCC(CNc2ccc3ncc(-c4cccc(OC(F)(F)F)c4)n3n2)CC1
Procedure, shortened: as §1

saracatinib = compound: CN1CCN(CCOc2cc(OC3CCOCC3)c3c(Nc4c(Cl)ccc5c4OCO5)ncnc3c2)CC1 [saracatinib]
Procedure, shortened: as §1

sotrastaurin = compound: CN1CCN(c2nc(C3=C(c4c[nH]c5ccccc45)C(=O)NC3=O)c3ccccc3n2)CC1 [sotrastaurin]
Procedure, shortened: as §1

alvocidib = compound: CN1CC[C@H](c2c(O)cc(O)c3c(=O)cc(-c4ccccc4Cl)oc23)[C@H](O)C1 [alvocidib]
Procedure, shortened: as §1

Tubastatin A = compound: CN1CCc2c(c3ccccc3n2Cc2ccc(C(=O)NO)cc2)C1 [Tubastatin A]
Procedure, shortened: as §1

[8] = compound: CNC(=O)C1=CC=CC=C1NC2=NC(=NC=C2Cl)NC3=C(C=C(C=C3)N4CCOCC4)OC
Procedure, shortened: as §1

defactinib = compound: CNC(=O)c1ccc(Nc2ncc(C(F)(F)F)c(NCc3nccnc3N(C)S(C)(=O)=O)n2)cc1 [defactinib]
Procedure, shortened: as §1

rucaparib = compound: CNCc1ccc(-c2[nH]c3cc(F)cc4c3c2CCNC4=O)cc1 [rucaparib]
Procedure, shortened: as §1

[9] = compound: CNc1nc(-c2ccc3c(N)n[nH]c3c2)cc(N2C[C@@H](C(=O)NC3CCCCC3)CC[C@H]2C)n1
Procedure, shortened: as §1

encorafenib = compound: COC(=O)N[C@@H](C)CNc1nccc(-c2cn(C(C)C)nc2-c2cc(Cl)cc(NS(C)(=O)=O)c2F)n1 [encorafenib]
Procedure, shortened: as §1

[10] = compound: COC(=O)[C@H](CCSC)NC(=O)C1=C(C=C(C=C1)NC[C@H](CS)N)C2=CC=CC=C2
Procedure, shortened: as §1

Chain of UniProt Q92664 (Q92664 whole entry, looked up): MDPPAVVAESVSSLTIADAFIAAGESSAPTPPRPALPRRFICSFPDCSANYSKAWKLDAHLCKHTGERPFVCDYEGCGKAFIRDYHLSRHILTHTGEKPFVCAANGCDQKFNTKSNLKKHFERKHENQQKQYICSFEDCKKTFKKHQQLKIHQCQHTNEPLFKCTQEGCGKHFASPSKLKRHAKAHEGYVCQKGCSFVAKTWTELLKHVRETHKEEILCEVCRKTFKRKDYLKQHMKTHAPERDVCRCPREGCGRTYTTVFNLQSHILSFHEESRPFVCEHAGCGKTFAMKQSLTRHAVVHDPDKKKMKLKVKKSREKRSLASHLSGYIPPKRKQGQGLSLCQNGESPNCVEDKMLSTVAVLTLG
Chain of UniProt Q13889 (Q13889 whole entry, looked up): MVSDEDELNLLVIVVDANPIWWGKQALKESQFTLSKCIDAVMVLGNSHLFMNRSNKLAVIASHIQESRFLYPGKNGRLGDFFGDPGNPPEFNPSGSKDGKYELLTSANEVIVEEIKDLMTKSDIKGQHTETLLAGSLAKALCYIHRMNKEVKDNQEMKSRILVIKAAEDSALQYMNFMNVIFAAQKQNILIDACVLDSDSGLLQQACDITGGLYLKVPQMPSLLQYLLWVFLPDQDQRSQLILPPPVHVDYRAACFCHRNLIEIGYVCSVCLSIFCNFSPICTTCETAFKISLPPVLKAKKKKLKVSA
Chain of UniProt Q8IWJ2 (Q8IWJ2 whole entry, looked up): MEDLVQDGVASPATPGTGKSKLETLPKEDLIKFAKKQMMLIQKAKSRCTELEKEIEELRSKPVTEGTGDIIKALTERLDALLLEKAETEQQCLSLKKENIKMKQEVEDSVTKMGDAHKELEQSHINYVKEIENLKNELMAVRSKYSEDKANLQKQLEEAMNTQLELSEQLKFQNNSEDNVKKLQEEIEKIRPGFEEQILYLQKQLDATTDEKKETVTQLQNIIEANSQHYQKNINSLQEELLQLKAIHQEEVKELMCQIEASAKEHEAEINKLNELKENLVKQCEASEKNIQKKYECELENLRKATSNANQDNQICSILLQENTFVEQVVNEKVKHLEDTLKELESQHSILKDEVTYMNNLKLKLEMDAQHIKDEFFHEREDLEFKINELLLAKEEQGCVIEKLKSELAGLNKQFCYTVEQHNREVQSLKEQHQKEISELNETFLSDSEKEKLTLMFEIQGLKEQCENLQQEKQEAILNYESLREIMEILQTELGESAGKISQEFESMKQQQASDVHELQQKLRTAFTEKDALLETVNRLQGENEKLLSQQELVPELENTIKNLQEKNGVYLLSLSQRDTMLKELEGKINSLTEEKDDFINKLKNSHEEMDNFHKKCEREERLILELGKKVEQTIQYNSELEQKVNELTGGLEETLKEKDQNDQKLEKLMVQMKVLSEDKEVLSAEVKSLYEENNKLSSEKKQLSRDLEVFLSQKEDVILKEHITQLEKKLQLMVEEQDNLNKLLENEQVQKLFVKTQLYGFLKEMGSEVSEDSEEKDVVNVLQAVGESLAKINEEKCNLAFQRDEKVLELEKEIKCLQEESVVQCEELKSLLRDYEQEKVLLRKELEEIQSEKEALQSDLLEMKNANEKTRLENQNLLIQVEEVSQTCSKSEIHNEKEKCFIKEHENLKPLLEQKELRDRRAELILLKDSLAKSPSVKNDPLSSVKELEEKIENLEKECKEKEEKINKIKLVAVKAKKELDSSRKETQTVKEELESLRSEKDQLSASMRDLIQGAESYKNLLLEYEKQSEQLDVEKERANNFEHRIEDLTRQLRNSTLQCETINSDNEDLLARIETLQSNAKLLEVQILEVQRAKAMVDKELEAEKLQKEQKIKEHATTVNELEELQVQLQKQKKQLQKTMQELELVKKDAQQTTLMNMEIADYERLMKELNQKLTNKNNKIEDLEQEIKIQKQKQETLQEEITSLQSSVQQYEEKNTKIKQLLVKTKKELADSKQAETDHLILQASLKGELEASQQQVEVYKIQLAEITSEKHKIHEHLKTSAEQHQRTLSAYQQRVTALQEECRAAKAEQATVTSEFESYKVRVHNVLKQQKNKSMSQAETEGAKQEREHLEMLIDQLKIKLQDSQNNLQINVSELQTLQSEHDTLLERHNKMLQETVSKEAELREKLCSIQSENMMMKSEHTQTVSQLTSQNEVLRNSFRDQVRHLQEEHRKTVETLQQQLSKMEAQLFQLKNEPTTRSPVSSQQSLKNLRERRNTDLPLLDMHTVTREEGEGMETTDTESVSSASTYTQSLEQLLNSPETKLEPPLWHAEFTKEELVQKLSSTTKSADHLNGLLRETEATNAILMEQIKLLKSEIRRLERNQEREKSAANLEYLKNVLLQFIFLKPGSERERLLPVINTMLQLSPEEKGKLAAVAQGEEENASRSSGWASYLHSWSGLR
Chain of UniProt Q9H4A6 (Q9H4A6 whole entry, looked up): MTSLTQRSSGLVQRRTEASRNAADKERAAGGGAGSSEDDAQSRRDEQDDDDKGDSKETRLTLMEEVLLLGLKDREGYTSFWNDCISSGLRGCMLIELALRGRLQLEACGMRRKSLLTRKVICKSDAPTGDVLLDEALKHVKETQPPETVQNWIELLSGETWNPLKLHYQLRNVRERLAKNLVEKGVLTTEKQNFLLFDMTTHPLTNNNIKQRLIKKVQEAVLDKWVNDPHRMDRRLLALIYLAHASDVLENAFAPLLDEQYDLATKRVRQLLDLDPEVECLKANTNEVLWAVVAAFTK

Target	log2 fold change [1]	log2 fold change (volasertib)	log2 fold change [2]	log2 fold change (epoxomicin)	log2 fold change [3]	log2 fold change [4]	log2 fold change [5]	log2 fold change (rosiglitazone)	log2 fold change [6]	log2 fold change [7]	log2 fold change (saracatinib)	log2 fold change (sotrastaurin)	log2 fold change (alvocidib)	log2 fold change (Tubastatin A)	log2 fold change [8]	log2 fold change (defactinib)	log2 fold change (rucaparib)	log2 fold change [9]	log2 fold change (encorafenib)	log2 fold change [10]
HECTD1 (UniProt Q9ULT8)	0.107	-0.221	0.063	0.012	-0.041	0	0.016	0.056	0.17	-0.054	-0.184	-0.066	0.111	0.071	0.033	-0.026	0.056	-0.001	-0.154	-0.018
HMGN2 (UniProt P05204)	-0.083	0.073	-0.109	-0.082	0.054	-0.041	-0.081	-0.041	0.02	0.071	-0.138	0.156	0.069	-0.05	0.026	0.046	0.13	0.075	-0.091	0.013
GCC2 (UniProt Q8IWJ2)	0.094	-0.116	0.053	-0.005	0.038	0.013	0.026	-0.01	0.196	0.031	-0.051	-0.077	0.117	0.053	0.061	0.026	0.175	0.031	0.136	-0.049
GTF2H3 (UniProt Q13889)	0.004	-0.122	0.066	-0.099	-0.035	0.115	0.052	-0.046	0.027	-0.34 (active)	-0.099	-0.079	-0.071	0.124	0.008	0.009	0.09	-0.001	-0.073	0.043
HIST2H2BF isoform 2 (UniProt Q5QNW6)	-0.043	0.153	-0.079	-0.243	0.017	0.231	-0.22	-0.055	0.398	0.084	-0.084	0.074	0.144	0.093	-0.044	0.313	0.325	0.039	0.015	0.05
HNRNPK isoform 2 (UniProt P61978)	-0.143	-0.271 (active)	0.062	0.003	-0.027	-0.027	0	0.022	-0.01	-0.216 (active)	-0.057	-0.037	-0.155	0.064	-0.017	-0.228 (active)	-0.053	0.015	0.028	0.003
GOLPH3 (UniProt Q9H4A6)	0.029	0.008	0.086	0.084	-0.016	-0.059	-0.001	0.037	-0.075	0.236 (active)	-0.016	-0.046	-0.081	0.028	0.022	-0.064	-0.064	0.013	0.047	-0.044
GTF3A (UniProt Q92664)	-0.128	-0.028	0.074	-0.101	-0.024	-0.263	0.049	0.071	0.016	-0.447 (active)	0.019	-0.008	-0.113	-0.072	-0.03	-0.18	0.206	-0.005	-0.138	0
